# Measurements taken from PubChem BioAssay AID504834 (National Center for Advancing Translational Sciences (NCATS), 2011).
# About 22,000 (6.9%) of roughly 320,000 compounds were called active. Entries that show only a call come without a potency. About 27% were inconclusive and are not listed. The call rests on the fitted dose curve; in most records, active means well fitted inhibition curve with a large enough effect; inconclusive means small, poorly fitted or top-dose-only effect, or another doubt; inactive means no such curve, though single readings can be large or run the other way. This excerpt belongs to a sample that is enriched for actives.
# Experiment: Primary qHTS for delayed death inhibitors of the malarial parasite plastid, 96 hour incubation
# Settings: P. falciparum luciferase reporter growth; series mostly up to 28.7 µM
# In short: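 Readout is luminescence from an integrated firefly luciferase in P. falciparum. Red cells, 2% hematocrit and 0.05% parasitemia final, were cultured with compound through two parasite generations (96 hours) at 37 C, 5% CO2.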
# Potency means the concentration at half of the fitted maximal effect.
row,SMILES,Potency
1,Cc1ccc(OCc2nnc(SC3CCc4ccccc4C3=O)n2C)cc1 (centres undefined),13.1 µM (active)
2,N#Cc1c(Cl)nc(-c2cccnc2)nc1-c1ccccc1,inactive
3,COc1ccc(C2C(C(=O)N3CCN(c4ccc(OC)cc4)CC3)c3ccccc3C(=O)N2C)cc1 (centres undefined),inactive
4,O=C(NCC(=O)N1CCCC(C(F)(F)F)C1)c1ccccc1F (centres undefined),inactive
5,Cc1ccc(C)c(S(=O)(=O)N2CCN(CC(=O)Nc3ccc([N+](=O)[O-])cc3)CC2)c1,10.4 µM (active)
6,COc1cccc(N2C(=O)C3CCCN3C2c2ccc(F)cc2)c1 (centres undefined),10.4 µM (active)
7,COc1ccc(C(=O)NCC(=O)N/N=C/c2ccc([N+](=O)[O-])s2)cc1OC,inactive
8,CCOc1cc(N2CCOCC2)c(OCC)cc1NC(=O)COC(=O)[C@H](Cc1c[nH]c2ccccc12)NC(C)=O,inactive
9,CCOc1ccccc1NC(=S)N1CCN(c2cccc(C)c2C)CC1,1.65 µM (active)
10,O=C(/C=C/c1ccc2c(c1)OCO2)NCc1ccc(F)cc1,inactive
11,CCN(CC)Cc1c(C(=O)OC)nnn1-c1nonc1N,inactive
12,Clc1ccc2nc3c(c(-c4ccccc4)c2c1)CNCC3,13.1 µM (active)
13,S=C(Nc1cccc(Cl)c1)Nc1ccc2c(c1)OCCO2,inactive
14,Cc1cc(C)cc(NC(=O)N(C)Cc2ccccc2)c1,inactive
15,Cc1c(-c2nn(C)c(=O)c3ccccc23)oc2ccc(F)cc2c1=O,4.15 µM (active)
16,Cc1ccc(S(=O)(=O)N(CCCN(C)C)Cc2ccc3c(c2)OCO3)cc1,inactive
17,CCOc1ccccc1OCCCNCc1ccccc1,inactive
18,CS(=O)(=O)N1CCc2nc(-c3ccccc3)sc2C1,inactive
19,CC(C)(C)NC(=O)CSc1nnc(NC(=O)CCc2ccccc2)s1,inactive
20,CN(C)C(=O)COC(=O)c1cccc(S(=O)(=O)N2CC3(C)CC2CC(C)(C)C3)c1 (centres undefined),inactive
21,Cc1ccc(Nc2nnc(SC(C)C(=O)NC3CC3)s2)cc1 (centres undefined),14.7 µM (active)
22,Cc1nc2sc(C(=O)c3ccccc3)c(N)c2c2c1CCCC2,inactive
23,Cc1cc(-c2csc(N)n2)c(C)n1Cc1ccccc1,inactive

row,SMILES,Potency
1,COc1ccc(CNc2nc3c(c(=O)[nH]c(=O)n3C)n2Cc2ccccc2)cc1,inactive
2,COc1ccccc1NC(=O)CN(c1ccccc1OC)S(=O)(=O)c1ccccc1,inactive
3,O=S(=O)([N-]c1nc2ccccc2nc1-[n+]1ccc(Cc2ccccc2)cc1)c1ccc(Br)s1,13.1 µM (active)
4,Cc1cc(NC(=O)CCC(=O)N(CC(=O)NC2CCCC2)c2ccc(F)cc2)no1,inactive
5,Cc1ccc(C(=O)N/C(=C\c2ccc(F)cc2)C(=O)NCCN2CCOCC2)cc1,6.57 µM (active)
6,CCn1ccnc1CN(C)C(=O)c1cc(COc2ccc(-n3cncn3)cc2)on1,inactive
7,Cn1ncc2c(N3CCCCC3)nc(NCCCO)nc21,inactive
8,O=C1CN(C(=O)c2ccccc2F)C(c2ccc(F)cc2)c2cc(F)ccc2N1 (centres undefined),inactive
9,Cc1cc(=O)oc2c(C)c(OCC(=O)N3CCN(Cc4ccc5c(c4)OCO5)CC3)ccc12,inactive
10,OC(c1ccccc1)C(CN1CCOCC1)c1ccccc1 (centres undefined),inactive
11,CC(C)=N/N=C1/NC(=O)C(Cc2ccccc2)S1 (centres undefined),inactive
12,COc1ccc(C(=O)CCC(=O)Nc2ccc(Cl)cc2)cc1,inactive
13,CCC(CC)c1nnc(NC(=O)/C=C/c2ccco2)s1,inactive
14,COc1cccc(C(=O)Nc2nnc(S(=O)(=O)N3CCCCC3)s2)c1,inactive
15,COc1ccc(C(=O)C2CCCN(Cc3ccc4nonc4c3)C2)c(C)c1 (centres undefined),inactive
16,COC(=O)c1ccc(CNC(=O)c2ccc3oc(C(C)C)nc3c2)cc1,inactive
17,Cc1cccc(N2CC(C)Cn3c2nc2c3c(=O)n(CC(=O)OCc3ccccc3)c(=O)n2C)c1 (centres undefined),11.7 µM (active)
18,Oc1ccc(N=Cc2c(O)ccc3ccccc23)cc1,6.57 µM (active)
19,COc1ccc(N2CC(C(=O)NCCS(=O)(=O)N3CCN(c4ccccc4)CC3)CC2=O)cc1 (centres undefined),inactive
20,O=C(CN1C(=O)NC2(CCCC2)C1=O)NCC1CCCO1 (centres undefined),inactive
21,COc1ccc(CNC(=O)C(C)NCc2ccccc2Cl)cc1 (centres undefined),inactive
22,Cc1nc2ccccc2n1CC(=O)N/N=C/c1cccnc1,inactive
23,CCc1cccc(NC(=O)COC(=O)c2cc(=O)c3ccccc3o2)c1,inactive

row,SMILES,Potency
1,Cc1ccc(Nc2nc(-c3sc(NC(=O)c4ccccc4)nc3C)cs2)cc1,13.1 µM (active)
2,CN1CCN(c2ccc(NC(=O)c3ccccc3)cc2)CC1,inactive
3,COc1ccc(-c2cc(=O)oc3cc(OCC(=O)N[C@@H](Cc4c[nH]c5ccccc45)C(=O)O)ccc23)cc1,inactive
4,COc1ccc(C(=O)COC(=O)CNC(=O)c2cccs2)cc1Br,inactive
5,O=C(Nc1ncccc1O)c1ccc(S(=O)(=O)N2CCCCCC2)cc1,5.22 µM (active)
6,COc1ccccc1NC(=O)CSc1nc2sc3c(c2c(=O)n1-c1ccccc1)CCN(C)C3,1.65 µM (active)
7,COc1cc(NS(=O)(=O)c2ccc(NC(=S)NC(=O)c3ccccc3)cc2)nc(OC)n1,inactive
8,Cc1ccccc1NC(=O)NCC1CCN(Cc2cccc(Cl)c2)CC1,inactive
9,CCOc1ccccc1NC(=O)C1CCCN(S(=O)(=O)c2ccccc2)C1 (centres undefined),inactive
10,CC(C)CNS(=O)(=O)c1ccc(C(=O)Nc2ccc3c(c2)OCO3)cc1,inactive
11,Cc1ccc(CNS(=O)(=O)c2ccc3c(c2)N(C)CCO3)cc1,inactive
12,COc1ccc(N2CCN(C(=O)CSc3ncnc4c3cnn4-c3ccc(OC)cc3)CC2)cc1,inactive
13,O=C(NCCNc1ccccc1[N+](=O)[O-])c1ccccc1F,inactive
14,COc1ccc(-c2n[nH]c(C)c2-c2ccccc2OC)c(O)c1,11.7 µM (active)
15,CCCC(C)C(=O)NCc1ccncc1 (centres undefined),inactive
16,Cc1ccc(NC(=O)COC(=O)C2C3CC4OC(=O)C2C4C3)cc1Cl (centres undefined),inactive
17,Cc1ccccc1CSCCNC(=O)c1ccc(N(C)S(=O)(=O)c2ccccc2)cc1,inactive
18,Cc1ccc(C(=O)C(C)OC(=O)Cc2n[nH]c(=O)c3ccccc23)cc1C (centres undefined),inactive
19,O=C(NNC(=O)c1ccco1)Nc1ccccc1,inactive
20,NS(=O)(=O)c1cc(C(=O)OCC(=O)NNC(=O)c2ccccc2)ccc1Cl,inactive
21,COc1ccc(-c2nc(CS(=O)CC(=O)NCc3ccccc3)c(C)o2)cc1OC (centres undefined),13.1 µM (active)
22,CC1=C(C(N)=O)C(c2ccc(Br)cc2)n2ncnc2N1 (centres undefined),inactive
23,CC(CN1CCOCC1)c1ccccc1 (centres undefined),inactive

row,SMILES,Potency
1,CCOC(=O)NN1C(=O)c2ccccc2NC1c1cccc(O)c1 (centres undefined),inactive
2,COc1cc2ccccc2cc1C(=O)Nc1ccc(S(=O)(=O)Nc2cc(C)on2)cc1,inactive
3,Cc1ccc(OCC(=O)c2cc(C)n(Cc3ccco3)c2C)c([N+](=O)[O-])n1,inactive
4,CCCCCCSc1ccc([C@@H]2[C@@H]3C(=O)N(CC)C(=O)[C@@H]3[C@]3(C(=O)OC)CCCCN23)cc1OC,6.57 µM (active)
5,O=C(O)C1CC(=O)N(Cc2cccnc2)C1 (centres undefined),inactive
6,CCC(C)(C)n1nnnc1C(c1ccc(OC)c(OC)c1)N1CCN(C(=O)c2ccco2)CC1 (centres undefined),inactive
7,Cn1c(N2CCOCC2)c(C=O)c2ccccc21,inactive
8,COc1ccc(Nc2ccc([N+](=O)[O-])cn2)cn1,inactive
9,Cc1nc2ccccc2n1CC(O)c1ccccc1 (centres undefined),inactive
10,O=C(CCc1ccccc1)Nc1cccc(-c2nnc(-c3ccco3)o2)c1,inactive
11,COc1ccc(-c2nnc(SCC(=O)c3ccco3)n2-c2ccccc2)cc1,inactive
12,O=C(COc1ccc(Cl)cc1Cl)N/N=C/c1ccccn1,inactive
13,NC(=O)CN1CCCC1c1ccc2c(c1)OCCO2 (centres undefined),inactive
14,Cc1ccc(C(=O)N2CCC(n3nccc3NC(=O)Nc3cccc(F)c3)CC2)cn1,inactive
15,CCCCn1c(N)c(N2CCOCC2)c(=O)n(CC(=O)NCCc2ccccc2)c1=O,inactive
16,CC(NC(=O)CSc1nc2c(cc1C#N)CN(C)CC2)c1ccccc1 (centres undefined),inactive
17,CC(=O)c1c(N2CCOCC2)nc(=S)n(Cc2ccccc2)c1C,0.329 µM (active)
18,COCCCn1c(SCC(=O)Nc2ccccc2)nnc1-c1ccncc1,inactive
19,O=C(Cc1ccc(-n2c(=O)[nH]c3ccccc3c2=O)cc1)N1CCN(c2cccc(Cl)c2)CC1,inactive
20,COC(=O)c1ccc2c(C(C)(C)O)c(C(C)(C)O)[nH]c2c1,inactive
